Dicer inh = human Dicer pre-microRNA cleavage inhibition | Q9UPY3 | cat-ELCCA pre-miR-21 Dicer processing, chemiluminescence; active compounds read high | z-score at 25 µM | 47,000 tested, 6% active | AID 1347074; in the data active = z-score above about 3, passing the limit was not always enough;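 also: plate controls were vehicle for no effect and no enzyme for full effect; higher signal means more uncleaved substrate so more Dicer inhibition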
Active calls of the source: *. The full list was thinned out, with hits kept by preference.

SMILES	Dicer inh
CNS(=O)(=O)Cc1ccc([N+](=O)[O-])cc1	-1.85
Cc1ccc(-c2nc3cc(NC(=O)c4ccc([N+](=O)[O-])o4)ccc3o2)cc1	-0.19
COc1ccccc1C1CCN(C(=O)CSc2nnc(NC(=O)c3cccnc3Oc3ccccc3)s2)CC1	1.6
CC(=O)OC(C)C1CCC2C3CC[C@H]4CC(=O)CCC4(C)C3CCC12C (some centres undefined)	-1.7
COC(=O)C1=C(C)NC2=C(C(=O)CCC2)C1c1ccc(N2CCOCC2)c([N+](=O)[O-])c1 (centres undefined)	1.9
COc1ccc(Br)cc1C1Nc2c(C)cccc2-c2cc(C)nn21 (centres undefined)	2.9
CC(=O)CSc1nnc2sc3ccccc3n12	-0.21
CC(C1CC1)N(C(=O)c1ccccc1Cl)c1ccccc1 (centres undefined)	-2.23
C#Cc1cccc(NCN2C(=O)c3ccccc3C2=O)c1	3.09*
COc1ccccc1C1CC(=O)Nc2nc(N)[nH]c(=O)c21 (centres undefined)	2.76
Cc1ccc(NC(=S)Nc2ccccc2C)c(C)c1	2.52
CSC1=NC(C)(C)CCC12C=CC(=O)C=C2	3.16*
Cc1nnc2c(N3CCOCC3)nc3ccccc3n12	-0.14
COc1ccc(C2CC(=O)C3=C(C2)NC(C)=C(C(=O)OCC(C)C)C3c2ccncc2)cc1 (centres undefined)	0.73
CCCn1c(NCc2cccs2)nc2ccccc21	3.15*
CSc1nnc2c(n1)OC(C1CC=C(C)CC1)Nc1ccccc1-2 (centres undefined)	3.21*
Brc1cccc(CSc2nc3ncccc3[nH]2)c1	1.2
CCCSc1sc(C(=O)OC)c2c1C(=O)CC(C)(C)C2	-0.81
CCS(=O)(=O)N1CCN(c2nc(-c3ccccc3)ns2)CC1	-0.23
CN(Cc1ccccc1)S(=O)(=O)Cc1ccccc1	0.64
NC(=S)Cc1cc(C(F)(F)F)cc(C(F)(F)F)c1	-0.22
COCCOC(=O)C1=C(C)NC2=C(C(=O)CC(c3ccccc3)C2)C1c1cccc(OC)c1OC (centres undefined)	7.2*
CNc1nc2c(N)ncnc2n1[C@H]1O[C@@H](CO)[C@H](O)[C@@H]1O	-0.07
CN(Cc1ccccc1)c1nc2c(c(=O)n(C)c(=O)n2C)n1Cc1ccccc1Cl	2.92
COc1ccc(/C(O)=C2\C(=O)C(=O)N(CCCn3ccnc3)C2c2ccc(Br)cc2)cc1 (centres undefined)	-0.7
SMILES	Dicer inh
CC(N)=NCCCn1ccnc1	0.56
CCCOc1ccc(C2c3c(oc4ccccc4c3=O)C(=O)N2c2ccc(C)cn2)cc1OCC (centres undefined)	-0.52
CCOC(=O)C1=C(C)NC2=C(C(=O)CC(c3cccs3)C2)C1c1ccsc1 (centres undefined)	1.08
N#CC1=C(Cl)c2cc(Cl)ccc2SC1	-0.31
O=C1c2cccc3cc([N+](=O)[O-])cc(c23)C(=O)N1Cc1ccncc1	3.49*
CCN(C(=O)Cn1cc(C(=O)C2CC2)c2ccccc21)c1ccccc1	0.33
Cc1cccc(-n2ncc3c2ncn2c(COc4c(C)cccc4C)nnc32)c1	-0.17
COc1ccc(C2Nc3ccc(C)cc3-c3cc(C)nn32)cc1O (centres undefined)	1.66
O=C(CS(=O)(=O)c1ccc(C(F)(F)F)cn1)NNC(=O)NC(=O)c1ccccc1Cl	1.33
COc1cc(C2C(C(=O)OCc3ccccc3)=C(C)NC3=C2C(=O)CCC3)cc(Br)c1O (centres undefined)	8.48
COc1ccc(C2(C)SCc3cc(C)c(C)cc3CS2)cc1	-1.85
Clc1cc(NCc2ccc3c(c2)OCO3)ccc1N1CCOCC1	6.92*
CCn1c2c(c(=O)[nH]c1=O)C(c1ccsc1)C1=C(N2)c2ccccc2C1=O (centres undefined)	2.11
CCOc1ccc(C2c3c(oc4ccccc4c3=O)C(=O)N2c2nc(C)c(C)s2)cc1 (centres undefined)	0.15
O=[N+]([O-])c1cnc(Sc2nc3cc(Cl)ccc3s2)s1	-1.52
CC(C)CCn1c(NCc2ccco2)nc2c1c(=O)[nH]c(=O)n2C	3.59*
Cc1ccc(N2CC(O)=C(c3nc4ccccc4c(=O)[nH]3)C2=N)c(C)c1	-0.23
COc1ccc(OCC(O)CNS(=O)(=O)c2ccc(-c3ccccn3)s2)cc1 (centres undefined)	-1.34
Cc1nc2ccc(Oc3ccc4nc(C)[nH]c4c3)cc2[nH]1	-0.46
O=C(Nc1ccc(Cl)cc1)c1cccc(C(=O)Nc2ccc(Cl)cc2)c1F	-0.89
CCCc1c(Cc2c(F)cccc2Cl)c(=O)oc2cc(OC(=O)COC)ccc12	4.43*
Nc1nc(N2CCOCC2)ncc1S(=O)(=O)c1ccc(Cl)cc1	3.88*
O=c1[nH]c2ccccc2n1Cc1ccc(Cl)cc1	0.77
O=C(O)CCC(=O)N1CCc2c([nH]c3ccccc23)C1C(F)(F)F (centres undefined)	1.03
Cc1cc2c(c(Sc3ccc(Cl)cc3)n1)C(=O)N(SC(Cl)(Cl)Cl)C2=O	-1.66
SMILES	Dicer inh
CCCCCCCCC(=O)Nc1nc2c(s1)CCc1cc(OC)ccc1-2	-0.7
COc1oc(-c2ccc(C)cc2)nc1C(F)(F)F	4.29*
FC(F)(F)c1ccc(-c2nnc3ccc(N4CCCCC4)nn23)cc1	0.25
CC1(C)CC(=O)C2=C(C1)c1c(ccc3ccccc13)NC2c1cccnc1 (centres undefined)	-1.15
CCOC(=O)c1nnn(-c2nonc2N)c1CN(CC)c1ccccc1	5.07*
COc1ccc(C)cc1NC(c1ccccn1)c1ccc2cccnc2c1O (centres undefined)	-0.11
COC(=O)C1=C(C)NC2=C(C(=O)CC(c3ccc(OC)c(OC)c3)C2)C1c1ccc(OC)cc1OC (centres undefined)	2.89
Cc1ccc(S(=O)(=O)Nc2ccc(-c3cn4cccc(C)c4n3)cc2)cc1	1.69
COc1ccc(/C=C2\OC(c3ccc(OC)c(OC)c3)=Cc3cc(OC)c(OC)cc32)cc1OC	0.23
CCn1cc(C(=O)NNC(C)=O)c(=O)c2cc(C(F)(F)F)ccc21	0.8
O=c1c(NC2CCCCC2)c(NC2CCCCC2)c1=O	5.91*
c1ccc(CN2CCC(Nc3ncnc4scc(-c5ccccc5)c34)CC2)cc1	-1.09
CC(=O)c1ccc(N2CCN(S(=O)(=O)c3ccc(S(=O)(=O)c4ccccc4)s3)CC2)cc1	-0.13
Cc1nn(-c2ccccc2)c2c1C1=C(C(=O)CC(C)(C)C1)C(c1ccc(N(C)C)cc1)N2 (centres undefined)	3.4*
O=C1Nc2ccc(I)cc2/C1=C/c1cc(Br)c(O)c(Br)c1	4.48*
O=C1c2oc3ccccc3c(=O)c2C(c2ccc(F)cc2)N1c1nncs1 (centres undefined)	-0.78
O=C(Nc1ccc(F)cc1)c1csc2c1CCCC2	0.54
CCc1c(C)nc(Nc2nc(C)c3cc(C)c(C)cc3n2)[nH]c1=O	1.05
Cc1ccc(N2C(=O)c3oc4ccccc4c(=O)c3C2c2ccccc2)nc1 (centres undefined)	0.17
CCc1cc2c(=O)c(-c3nc4ccccc4[nH]3)coc2c(CN2CCCC(C)C2)c1O (centres undefined)	3.32*
CC(Oc1ccc(Oc2ccc(C(F)(F)F)cc2)cc1)C(=O)NNC(=O)c1ccc([N+](=O)[O-])cc1 (centres undefined)	-0.53
O=c1c(Cc2ccccc2)c(O)c2cccc3c2n1CCC3	-1.03
O=C(Nc1nc(-c2ccccc2)cs1)c1ccc(Cl)cc1	2.17
Nc1cccc(-c2nc3ccc(N)cc3s2)c1	1.73
S=C(NC1CCCCC1)C(=S)NC1CCCCC1	-1.07
CC1(C)CC(=O)C2=C(C1)Nc1ccc3ccccc3c1C2c1ccc2c(c1)OCO2 (centres undefined)	-0.4
CCCCCc1c(O)nc(SCCN(C)C)[nH]c1=O	1.21
CCOC(=O)c1sc(N2C(=O)c3oc4ccc(C)cc4c(=O)c3C2c2cccc(O)c2)nc1C (centres undefined)	0.48
CCOC(=O)COc1ccc2c(-c3ccccc3)cc(=O)oc2c1	1.08
O=C(NNc1ccccc1)c1cc(-c2ccc(Cl)cc2)oc1C(F)(F)F	0.99

Screens from PubChem BioAssay.
